Assay outcomes deposited in PubChem by National Center for Advancing Translational Sciences (NCATS).
A selection: hits, their analogues and other compounds. The true share with any hit is near 13%.
Pf growth 48h: P. falciparum growth inhibition at 48 hours (one generation) | P. falciparum luciferase growth in erythrocytes, 48 h | Potency, µM (highest dose often 28.7 µM), without a hit: at the highest dose activity change, negative = inhibition, most hits filed as inhibitors | 310,000 tested, 5.9% active | AID 504832; also: potency is read from the fitted curve at half-maximal effect
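Luciferase-expressing parasites in RBCs, 2% Hct / 0.1% parasitemia final; RPMI 1640 + 0.5% Albumax; 37 C, 5% CO2, one generation; luminescence read-out, lower signal = inhibition.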
Pf growth 96h: P. falciparum growth inhibition at 96 hours. P. falciparum luciferase reporter growth, 96 h. Potency, µM (top dose mostly 28.7 µM), inactives show at the top dose activity change, negative = inhibition, usual class: inhibitors. 320,000 tested, 6.9% active. AID 504834; also: potency is read from the fitted curve at half-maximal effect
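Readout is luminescence from an integrated firefly luciferase in P. falciparum. Red cells, 2% hematocrit and 0.05% parasitemia final, were cultured with compound through two parasite generations (96 hours) at 37 C, 5% CO2.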
HCV inhibitor: blocks hepatitis C virus; Huh7.5.1 HCVcc-Cre infection, luciferase reporter, 44 h; Potency, µM (highest dose often 41.8 µM), without a hit: at the top dose activity change, negative = inhibition, hits mostly inhibitors; 340,000 tested, 3.4% active; AID 651820; also: potency is read from the fitted curve at half-maximal effect
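Cells seeded at 1,000/well and cultured 4 h, then compounds added followed by HCVcc-Cre virus (~0.5 moi). After 44 h further culture, luciferase substrate was added, plates held 15 min at room temperature, and luminescence read for 15 sec.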
HCMV antiviral: inhibitors of human cytomegalovirus; HFF cells, HCMV-luciferase reporter, 72 h; active compounds read low; activity change, negative = inhibition, % at 57.5 µM; 410,000 tested, 4.5% active; in the data active = activity change below about -60%; inconclusive = no clear call, values can overlap the other calls; inactive = above about -39%
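Compounds were evaluated in HFFs infected with an HCMV luciferase reporter virus (MOI 1 PFU/cell). Luciferase in lysates collected 72 h post infection served as the replication measure.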
* marks the source's active call; other numbers are inactive results; ! = not confirmed by another sample; [ ] = remark or other dose. Unless noted, calls follow the shape of the dose curve; as a rule, active = well fitted inhibition curve with a large enough effect; inconclusive = small, poorly fitted or top-dose-only effect, or another doubt; inactive = no such curve, though single readings can be large or run the other way. % is scaled to controls: 0 for no effect and ±100 for the full control effect.

`CCOc1cccc(C(=O)NC(=S)Nc2ccc(N3CCN(CC)CC3)cc2)c1` gave Pf growth 48h inconclusive, Pf growth 96h inconclusive, HCV inhibitor inconclusive and HCMV antiviral -30.
`CCN(CC)C(=O)CSc1nc2ncccc2[nH]1` gave Pf growth 48h 36%, Pf growth 96h 12µM*, HCV inhibitor 35% and HCMV antiviral 5.
COc1ccc2nc(Nc3ccc4c(c3)OCO4)sc2c1 was read as Pf growth 48h 159%, Pf growth 96h 1%, HCV inhibitor inconclusive and HCMV antiviral 31.
`CCCn1c(N)c(C(=O)CSc2nc3ccccc3s2)c(=O)[nH]c1=O` gave Pf growth 48h inconclusive, Pf growth 96h inconclusive, HCV inhibitor inconclusive and HCMV antiviral -66*.
CCC(NC(=O)c1cc(COc2cncc(Cl)c2)on1)c1ccncc1 (stereo unspecified) was read as Pf growth 48h 8%, Pf growth 96h inconclusive, HCV inhibitor inconclusive and HCMV antiviral inconclusive.
Screening COc1ccc(CN2C(=O)CSCC2(C)C(=O)Nc2c(C)cccc2C)cc1 (stereo unspecified) returned HCMV antiviral 50.
For CCC(=O)c1cc2c(cc1NC(=O)C(C)C)OCCO2 the results were Pf growth 48h -2%, Pf growth 96h 2.3µM*, HCV inhibitor 6.3µM* and HCMV antiviral -24.
Screening Cc1cccc(NC(=O)C2CCN(S(=O)(=O)c3ccc4c(c3)OCCCO4)CC2)n1 returned Pf growth 48h inconclusive, Pf growth 96h inconclusive, HCV inhibitor inconclusive and HCMV antiviral -79*.
`Cc1cccc(-c2cccc(NC(=O)C3CCCN(C(=O)c4csc(C)n4)C3)c2)c1` (stereo unspecified) gave Pf growth 48h inconclusive, Pf growth 96h inconclusive, HCV inhibitor 7.9µM* and HCMV antiviral inconclusive.
O=C(NCC1CC1)C1Cc2c(-c3ccc4c(c3)OCO4)ccnc2O1 (stereo unspecified) was read as HCMV antiviral -30.
O=C(NCCCN1CCOCC1)c1ccc(Cl)c(S(=O)(=O)N2CCCCCC2)c1 was read as Pf growth 96h inconclusive, HCV inhibitor inconclusive and HCMV antiviral -81*.
For COc1ccc(/C=C/CN2CCN(Cc3cccc(OC)c3)C(CCO)C2)cc1 (stereo unspecified) the results were Pf growth 48h inconclusive, Pf growth 96h inconclusive, HCV inhibitor -8% and HCMV antiviral -24.
`C/C(=N\NC(=O)c1nnn(-c2nonc2N)c1-c1ccc2c(c1)OCO2)c1ccccc1` gave Pf growth 48h inconclusive, Pf growth 96h 15µM*, HCV inhibitor 13% and HCMV antiviral 0.
`CC1C(=O)C(C)C(c2ccc(Br)cc2)NC1c1ccc(Br)cc1` (stereo unspecified) gave Pf growth 48h inconclusive, Pf growth 96h 3.7µM*, HCV inhibitor -14% and HCMV antiviral inconclusive.
Screening O=C(Nc1cnc2ccccc2c1)c1cccc(-n2cnnn2)c1 returned Pf growth 48h 0.12µM*, Pf growth 96h -1%[5.75 µM], HCV inhibitor 5% and HCMV antiviral 109.
CCC[C@H](/C=C/C(=O)OCC)NC(=O)C(F)(F)F was read as HCMV antiviral -8.
CC1CC(C)CN(Cc2nc(N)nc(Nc3ccc4ccccc4c3)n2)C1 (stereo unspecified) was read as Pf growth 48h 12µM*, HCV inhibitor 13µM* and HCMV antiviral -3.
For COc1cc(/C=C2\SC(N)=NC2=O)cc(Cl)c1O the results were Pf growth 48h 56%, Pf growth 96h inconclusive, HCV inhibitor -7% and HCMV antiviral -2.
`CS(=O)(=O)c1nc(S(=O)(=O)c2ccc(Cl)cc2)c(N2CCC(O)CC2)s1` gave Pf growth 48h -9%, Pf growth 96h 13%, HCV inhibitor -8% and HCMV antiviral -25.
`Cc1sc2nc(CN3CCCC3)nc(N3CCN(S(=O)(=O)c4cccs4)CC3)c2c1C` gave Pf growth 48h inconclusive, Pf growth 96h inconclusive, HCV inhibitor -17% and HCMV antiviral -15.
For COc1ccc(CN2C[C@H](COCc3ccccc3)Oc3cccc(F)c3S2(=O)=O)cc1 the results were HCMV antiviral -19.
Screening COc1ccc(CNC(=O)C(=O)NCC(c2ccco2)S(=O)(=O)c2cccs2)cc1 (stereo unspecified) returned HCMV antiviral 5.
`CCOc1ccc(NC(=O)C2CCCN(S(=O)(=O)c3c(C)noc3/C=C/N(C)C)C2)cc1` (stereo unspecified) gave HCMV antiviral 5.
Screening COc1cc(NC(=O)c2csc(N)n2)cc(C(=O)Nc2cccc(C(F)(F)F)c2)c1 returned Pf growth 48h 12µM*, Pf growth 96h inconclusive, HCV inhibitor inconclusive and HCMV antiviral -67*!.
For CCc1nc(NCc2cccs2)c2nnn(Cc3ccccc3)c2n1 the results were HCMV antiviral 19.
Cc1cc(C)nc(NS(=O)(=O)c2ccc(NC(=O)Cn3c(=O)oc4ccccc43)cc2)n1 was read as Pf growth 96h 6.6µM*, HCV inhibitor 10% and HCMV antiviral 47.
Screening Cc1ccc(S(=O)(=O)c2c(O)cc(C)c(NS(=O)(=O)c3ccc(Br)cc3)c2C)cc1 returned HCMV antiviral -5.
Screening COc1ccc(Nc2cc(C)nc3ccccc23)cc1 returned Pf growth 48h -5%, Pf growth 96h 39%, HCV inhibitor inconclusive and HCMV antiviral inconclusive.
`CCOc1ccc(NC(=O)c2cccc(-n3cnnn3)c2)cc1` gave Pf growth 48h 5%, Pf growth 96h -20%, HCV inhibitor -8% and HCMV antiviral 0.
Screening C=CCN1C(=O)C(Cc2ccc(OC)cc2)S/C1=N/N=C/c1ccco1 (stereo unspecified) returned Pf growth 48h 9.3µM*, Pf growth 96h inconclusive, HCV inhibitor -16% and HCMV antiviral 39.
For CN(C)c1ccc(C(CNC(=O)COc2ccc(Cl)cc2)N2CCCC2)cc1 (stereo unspecified) the results were Pf growth 48h -18%, Pf growth 96h 6.6µM*, HCV inhibitor 9% and HCMV antiviral inconclusive.
Oc1ccc(-c2cc(-c3ccc(O)cc3)nc(-c3ccccc3)n2)cc1 was read as Pf growth 48h 4%[0.00184 µM], Pf growth 96h 5.9µM*, HCV inhibitor inconclusive and HCMV antiviral -21.
`COc1ccc(NC(=O)C(C)Sc2nnc3c4c(nc(-c5ccc(OC)cc5)n23)CC(C)(C)OC4)cc1` (stereo unspecified) gave Pf growth 48h 2.9µM*, Pf growth 96h inconclusive, HCV inhibitor -24% and HCMV antiviral -37.
Cc1ccc(S(=O)(=O)Nc2ccc(Nc3ccccc3)cc2)cc1 was read as Pf growth 48h -34%, Pf growth 96h inconclusive, HCV inhibitor -14% and HCMV antiviral -30.
Screening Cc1ccc(C2C=NN(c3ccccc3)C2=O)cc1 (stereo unspecified) returned Pf growth 48h 6.6µM*, Pf growth 96h inconclusive, HCV inhibitor 7% and HCMV antiviral 22.
`COc1ccc(C2=C(C)C(=O)N(Cc3ccc(C(=O)Nc4cc(C)ccc4C)cc3)S2(=O)=O)cc1` gave HCMV antiviral -26.
Screening CCN1CCN(Cc2ccc(NC(=O)c3ccc(C)c(NC(=O)N4CCNC4=O)c3)cc2C(F)(F)F)CC1 returned Pf growth 48h inconclusive, Pf growth 96h inconclusive, HCV inhibitor inconclusive and HCMV antiviral -94*!.
C=CCN1C(=O)C(Cc2ccc(Br)cc2)S/C1=N\N=C\c1ccco1 (stereo unspecified) was read as Pf growth 48h 5%, Pf growth 96h 12µM*, HCV inhibitor 11% and HCMV antiviral 71.
